Measured values published in PubChem BioAssay (NCATS).
Records with an inconclusive call do not appear. The source made the active and inactive calls. Unless noted, the call rests on the fitted dose curve; in most records, active means well fitted curve in the direction sought with a large enough effect; inconclusive means small, poorly fitted or top-dose-only effect, or another doubt; inactive means no such curve, though single readings can be large; an effect the other way counts as inactive or inconclusive.

Columns and labels:
[1] = target: Estrogen receptor (Homo sapiens) (UniProt P03372); test: qHTS assay for small molecule antagonists of estrogen receptor alpha signaling (AID 588513; active means well fitted curve in the direction sought with a large enough effect in the signal ratio, with a control signal flat, not every such curve was filed as active; the % refers to the signal ratio; further: on the % scale 0 is the no-effect control and ±100 the full control effect)
In short: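 Fluorescence from CCF4 substrate after 2 h at room temperature gave reporter activity; cells had been exposed to compound and 0.5nM 17-beta-estradiol for 18 h at 37 C. Hill-equation fitting yielded IC50 and maximal response.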

[2] = target: Estrogen receptor (Homo sapiens) (UniProt P03372); test: qHTS assay for small molecule agonists of estrogen receptor alpha signaling (AID 588514; calls by dose curve;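 further: 0% = vehicle only and 100% = reference agonist; nearly all actives have a fitted effect of over 70% in size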)
In short: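 ER-alpha-UAS-bla GripTite HEK293 cells, 5000/well in 2% charcoal/dextran-stripped FBS medium, treated with compound titrations 18 h at 37 C. CCF4 beta-lactamase read by fluorescence after 2 h RT; normalised to 20 nM 17-beta-estradiol (100%) and DMSO (0%), Hill fit for EC50 and efficacy.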

[3] = target: Bile acid receptor (Homo sapiens) (UniProt Q96RI1); test: qHTS assay for small molecule antagonists of farnesoid X receptor signaling (AID 588526; calls by dose curve; further: on the % scale 0 is the no-effect control and ±100 the full control effect)
In short: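 Antagonist mode: titrated compounds tested against chenodeoxycholic acid stimulation (normalized to 50 uM CDCA and DMSO) in GeneBLAzer HEK293T cells for 16 h. Beta-lactamase read by CCF4 fluorescence; IC50 from Hill fits.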

[4] = qHTS assay for small molecule antagonists of peroxisome proliferator-activated receptor delta signaling (AID 588535; active means well fitted inhibition curve with a large enough effect in the signal ratio, with a control signal flat, not every such curve was filed as active; the % refers to the signal ratio;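 on max response: cells co-treated with a PPAR-delta agonist as stimulator during compound exposure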); conditions: HEK293T PPARd-UAS-bla, beta-lactamase FRET ratio, 18 h; 460 nm channel
In short: (§1)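 Antagonist-mode beta-lactamase reporter (GeneBLAzer PPAR-delta-UAS-bla) in HEK293T cells, 2% charcoal/dextran FBS, 4000 cells/well. Compound titrations, 18 h at 37 C; CCF4 ratio read, IC50 and efficacy from Hill fits.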

[5] = target: Peroxisome proliferator-activated receptor delta (Homo sapiens) (UniProt Q03181); test: as above
In short: as §1

[6] = target: Vitamin D3 receptor (Homo sapiens) (UniProt P11473); test: qHTS assay for small molecule antagonists of vitamin D receptor signaling (AID 588541; calls by dose curve;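 further: receptor activated by calcitriol during compound treatment; series mostly up to about 77 µM; on the % scale 0 is the no-effect control and ±100 the full control effect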)
In short: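 VDR-UAS-bla HEK293T cells in 2% charcoal-stripped FBS were stimulated with 1-alpha,25-dihydroxyvitamin D3 (3 nM final) plus compound for 16 h at 37 C. The beta-lactamase CCF4 readout was normalized to 50 nM agonist and DMSO, and Hill fits gave IC50.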

[7] = target: Vitamin D3 receptor (Homo sapiens) (UniProt P11473); test: qHTS assay for small molecule agonists of vitamin D receptor signaling (AID 588543; calls by dose curve;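 further: 0% = DMSO basal and 100% = reference agonist control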)
In short: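 Reporter cells (HEK293T, VDR-UAS-bla) were seeded in medium with 2% charcoal-stripped serum and incubated 5 h, then compounds in concentration series were added for 16 h at 37 °C. Stimulation was scaled between DMSO basal and 50 nM 1α,25-dihydroxyvitamin D3.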

[8] = qHTS assay for small molecule agonists of retinoid X receptor alpha signaling (AID 588544; calls by dose curve;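 on activation: 0% = DMSO basal wells and 100% = reference agonist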); conditions: HEK293T RXRa-UAS-bla, beta-lactamase reporter, 18 h; 530 nm emission
[9] = target: Retinoic acid receptor RXR-alpha (Homo sapiens) (UniProt P19793); test: as above
[10] = target: Thyroid hormone receptor beta (Homo sapiens) (UniProt P10828); test: qHTS assay for small molecule agonists of thyroid hormone receptor beta signaling (AID 588545; calls by dose curve)
In short: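 Cells (2500/well) were seeded, incubated 4 hrs at 37 C, dosed with a compound series, incubated 18 hrs, loaded with CCF4 dye for 2 hrs at RT, then read for fluorescence. Data were scaled between DMSO (0%) and 10 nM T3 (100%).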

[11] = qHTS assay for small molecule antagonists of retinoid X receptor alpha signaling (AID 588546; active means well fitted inhibition curve with a large enough effect in the signal ratio, with a control signal flat, not every such curve was filed as active; the % refers to the signal ratio;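 further: cells stimulated with 9-cis-retinoic acid as agonist; on the % scale 0 is the no-effect control and ±100 the full control effect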); conditions: HEK293T RXRa-UAS-bla, beta-lactamase ratio, antagonist mode; measured here: W530 green channel, cytotoxicity proxy
In short: (§2)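 Beta-lactamase reporter inhibition, read as CCF4 fluorescence ratio (ex 405, em 460/530 nm) after 2 h at RT. HEK293T UAS-bla cells, 2500/well, were stimulated with 9-cis-RA at 500 or 100 nM final alongside test compound for 18 h at 37 C.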

[12] = target: Retinoic acid receptor RXR-alpha (Homo sapiens) (UniProt P19793); test: as above; conditions: HEK293T RXRa-UAS-bla, beta-lactamase ratio, antagonist mode
In short: as §2

[13] = target: Thyroid hormone receptor beta (Homo sapiens) (UniProt P10828); test: qHTS assay for small molecule antagonists of thyroid hormone receptor beta signaling (AID 588547; active means well fitted inhibition curve with a large enough effect in the signal ratio, with a control signal flat, not every such curve was filed as active; the % refers to the signal ratio); conditions: TR-UAS-bla HEK293, beta-lactamase ratio, antagonist mode, 18 h
In short: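 TR-UAS-bla GripTite HEK293 cells in 2% charcoal/dextran FBS medium; compounds 0.59 nM to 92 uM with T3 at 0.4nM final, 18 h at 37 C. Beta-lactamase read by CCF4 fluorescence (460/530 nm); Hill fits gave IC50 and efficacy.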

[14] = qHTS assay for small molecule agonists of the antioxidant response element (ARE) signaling pathway (AID 651741; active means well fitted activation curve with a large enough effect in the signal ratio; the % refers to the signal ratio; further: % of control where 0% means no effect)
In short: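 CellSensor ARE-bla HepG2 cells (2,000/well) carrying ARE-driven beta-lactamase, exposed 16 h at 37 C. LiveBLAzer B/G FRET substrate added for 2 h at room temperature; fluorescence intensity read.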

[15] = qHTS assay for small molecule activators of the p53 signaling pathway (AID 651743; active means well fitted activation curve with a large enough effect in the signal ratio, not every such curve was filed as active; the % refers to the signal ratio; further: series mostly up to about 92 µM; % of control where 0% means no effect); conditions: HCT-116 p53RE-bla, beta-lactamase FRET ratio, 16 h; stronger effect = higher value
In short: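 p53RE-bla HCT-116 cells carrying a beta-lactamase reporter under p53 response elements were exposed to compounds for 16 hours at 37 C. Reporter activity read as fluorescence after 2 hours at room temperature with LiveBLAzer B/G FRET substrate.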

[16] = qHTS assay for small molecule activators of the nuclear factor-kappa B (NF-kB) signaling pathway (AID 651749; active means well fitted activation curve with a large enough effect in the signal ratio; the % refers to the signal ratio; further: series mostly up to about 77 µM; % of control where 0% means no effect); conditions: NF-kB-bla ME-180 cells, beta-lactamase FRET ratio, 16 h; stronger effect = higher value
In short: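 NF-kB-bla ME-180 cells carrying a beta-lactamase reporter under an NF-kB response element, 2,000 cells/well, exposed to compound for 16 hr at 37C; FRET-based beta-lactamase fluorescence read-out of pathway activation.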

[17] = qHTS assay for environmental chemicals that activate the Aryl hydrocarbon Receptor (AhR) signaling pathway (AID 651777); conditions: 1A2-DRE human hepatoma cells, luciferase, 24 h; stronger effect = higher value; further: % of control where 0% means no effect; nearly all actives have a fitted effect of over 15% in size
In short: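 Luminescence read-out: One-Glo added for 30 min at RT after 24 hr compound treatment (37 C, 5% CO2) of human hepatoma cells expressing a DRE/CYP1A2 promoter–luciferase reporter; increased signal indicates AhR activation.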

[18] = target: Peroxisome proliferator-activated receptor alpha (Homo sapiens) (UniProt Q07869); test: qHTS assay for small molecule agonists of the peroxisome proliferator-activated receptor alpha (PPARalpha) signaling pathway (AID 651778); conditions: PathHunter PPARalpha complementation, chemiluminescence, 6 h; stronger effect = higher value; further: % of control where 0% means no effect
In short: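 Enzyme-fragment complementation assay in which ligand-bound PPARalpha translocates and forms an active enzyme that generates chemiluminescence. Cells were plated overnight, exposed to compound for 6 hr at 37 C, and then given detection reagent for 60 min at room temperature.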

[19] = qHTS assay for small molecule agonists of the antioxidant response element (ARE) signaling pathway measured by Nrf2-dependant transcriptional activity (AID 720636; active means well fitted curve in the direction sought with a large enough effect in the repeat runs; an effect the other way counts as inactive or inconclusive;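 further: HepG2 cells with an ARE-driven luciferase reporter; % of control where 0% means no effect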)
In short: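 HepG2 ARE-luc reporter line, 1% dialyzed FBS; 6 hr attachment at 37 C, compound pinned in, 16 hr at 37 C/5% CO2; ONE-Glo, 30 min RT, luminescence read.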

[20] = qHTS assay for cell viability of HEK293 cells (AID 743288); conditions: ATP luminescence (CellTiter-Glo), 18 h; max response: stronger effect = lower value; further: potency means the concentration at half of the fitted maximal effect; nearly all actives have a fitted effect of over 50% in size
In short: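 HEK293 parental, 2,000 cells/well; ≥5 h pre-incubation 37 C; pintool compound addition; 18 h, 37 C; CellTiter-Glo 30 min RT; luminescence read.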

[21] = qHTS assay for cell viability of the p53RE-bla HCT-116 cell line (AID 743292); further: potency means the concentration at half of the fitted maximal effect; nearly all actives have a fitted effect of over 55% in size
In short: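 Luminescent ATP quantitation (CellTiter-Glo) served as the viability read-out; reagent was added after 16 h compound exposure at 37 C and read after 30 min at room temperature. Cells: p53RE-bla HCT-116, 4,000 per well.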

Furin (Homo sapiens) = Furin (Homo sapiens) (UniProt P09958); test: Furin counterscreen qHTS for Zika virus inhibitors (AID 1347149);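 further: purified recombinant full-length human furin enzyme at 5 nM; fluorescence gain from furin cutting a BOC-RVRR-AMC peptide substrate over 15 min; top concentration of the series differs between compounds; plate controls were no-inhibitor control for no effect and no-enzyme control for full effect; nearly all actives have a fitted effect of over 70% in size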
In short: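 Fluorogenic cleavage of BOC-RVRR-AMC (2 microM final, Km ~15 µM) was monitored (ex 340, em 450 nm) at 37C after 15 min RT preincubation of 5 nM furin with compounds in HEPES pH 7.0 buffer with CaCl2 and Triton X-100. Percent inhibition was fitted to a 4-parameter Hill curve.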

[22] = Confirmatory screen GU Rhodamine qHTS for Zika virus inhibitors qHTS (AID 1347157); further: potency means the concentration at half of the fitted maximal effect; nearly all actives have a fitted effect of over 70% in size
In short: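 Compounds, tested up to 114 microM, were incubated for 15 minutes with 25 nM unlinked NS2B-NS3 protease at pH 8.0. Cleavage of 1.5 microM Rhodamine110 substrate was then followed by fluorescence for 15 minutes.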

[23] = ZIKV-mCherry secondary qHTS for Zika virus inhibitors (AID 1347158); further: top concentration of the series differs between compounds
In short: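 Vero cells (5,000/well) were given compound, then infected with ZIKV-mCherry at MOI 1 for 48–72 h at 37 °C. After PFA fixation and Hoechst staining, imaging gave percent mCherry-positive cells. The positivity threshold was RFU above 450, 3 SD over negative controls.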

[24] = Confirmatory screen NINDS Rhodamine qHTS for Zika virus inhibitors (AID 1347161); further: potency means the concentration at half of the fitted maximal effect; nearly all actives have a fitted effect of over 60% in size
In short: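 qHTS dose-response: 25 nM linked protease, pH 8.0 Tris/Tween buffer, cpd titration, 15 min RT preinc, 1.5 microM Rhod110 peptide, 15 min reaction (~15% conversion), Ex480/Em540; 4-parameter Hill fit.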

[25] = tested on: Zika virus NS2B-NS3 protease (linked); test: 384 well plate NINDS AMC confirmatory qHTS for Zika virus inhibitors (AID 1347163); further: potency means the concentration at half of the fitted maximal effect; nearly all actives have a fitted effect of over 50% in size
In short: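 Linked NS2B-NS3 protease (final 5 nM, 30 nM or 60 nM) was preincubated with compounds (final up to 1 mM) for ~15 minutes. Ac-VKTGKR-AMC substrate (final 30 microM) then reacted for 25 minutes at room temperature in the dark. Fluorescence (ex 355/em 460 nm) was normalized to no-enzyme and no-inhibitor controls.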

[26] = tested on: Zika virus NS2B-NS3 protease (linked construct); test: 384 well plate NINDS Rhodamine confirmatory qHTS for Zika virus inhibitors (AID 1347164);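 further: fluorescence from protease cleavage of Ac-LKRR-rhodamine 110 substrate; potency means the concentration at half of the fitted maximal effect; nearly all actives have a fitted effect of over 65% in size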
In short: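 Enzyme (final 5/30/60 nM) + cpd (DMSO), ~15 min; add Ac-LKRR-Rd 10 microM final; 25 min RT, dark; FI ex 485/em 538; normalized to no-enzyme, no-inhibitor ctrls; aprotinin intraplate ctrl.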

[27] = target: Nuclear receptor subfamily 1 group I member 2 (Rattus norvegicus) (UniProt Q9R1A7); test: qHTS assay for small molecule activators of the rat pregnane X receptor (rPXR) signaling pathway (AID 651751; call rule not given here; further: 0% is about no effect); conditions: rPXR reporter cells, luciferase (One-Glo), 24 h
[28] = qHTS assay for small molecule activators of the human pregnane X receptor (PXR) signaling pathway (AID 720659; call rule not given here; further: 0% is about no effect)

Retinoic acid receptor RXR-alpha (Homo sapiens), sequence (P19793 whole entry, looked up): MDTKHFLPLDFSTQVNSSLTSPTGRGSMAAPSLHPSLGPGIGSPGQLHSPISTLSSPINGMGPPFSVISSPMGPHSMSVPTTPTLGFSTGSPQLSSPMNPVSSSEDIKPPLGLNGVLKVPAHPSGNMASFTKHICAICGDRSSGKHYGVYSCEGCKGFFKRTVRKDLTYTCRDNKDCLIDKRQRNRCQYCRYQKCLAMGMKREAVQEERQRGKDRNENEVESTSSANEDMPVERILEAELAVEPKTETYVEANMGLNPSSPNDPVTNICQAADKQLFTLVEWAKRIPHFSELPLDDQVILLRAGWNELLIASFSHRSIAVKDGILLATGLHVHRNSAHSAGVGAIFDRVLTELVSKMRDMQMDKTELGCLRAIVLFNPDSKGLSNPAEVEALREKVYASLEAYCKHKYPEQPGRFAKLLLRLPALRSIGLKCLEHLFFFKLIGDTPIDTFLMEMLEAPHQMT
Estrogen receptor (Homo sapiens), sequence (P03372 whole entry, looked up): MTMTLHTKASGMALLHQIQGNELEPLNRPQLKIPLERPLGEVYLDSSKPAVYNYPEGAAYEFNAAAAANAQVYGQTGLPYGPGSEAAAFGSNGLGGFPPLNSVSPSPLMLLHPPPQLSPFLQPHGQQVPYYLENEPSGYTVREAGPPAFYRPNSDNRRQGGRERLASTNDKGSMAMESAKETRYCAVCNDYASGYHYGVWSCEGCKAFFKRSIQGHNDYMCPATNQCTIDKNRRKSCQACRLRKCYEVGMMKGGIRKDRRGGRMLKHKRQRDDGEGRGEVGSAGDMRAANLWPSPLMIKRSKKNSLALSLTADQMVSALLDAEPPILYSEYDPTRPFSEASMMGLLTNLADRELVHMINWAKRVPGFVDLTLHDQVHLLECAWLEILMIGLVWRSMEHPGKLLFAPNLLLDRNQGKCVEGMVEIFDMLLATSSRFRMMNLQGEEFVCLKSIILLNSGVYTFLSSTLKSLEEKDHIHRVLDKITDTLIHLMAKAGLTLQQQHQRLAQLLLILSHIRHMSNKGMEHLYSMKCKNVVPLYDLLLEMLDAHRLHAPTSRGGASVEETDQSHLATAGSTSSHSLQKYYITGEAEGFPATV
Vitamin D3 receptor (Homo sapiens), sequence (P11473 whole entry, looked up): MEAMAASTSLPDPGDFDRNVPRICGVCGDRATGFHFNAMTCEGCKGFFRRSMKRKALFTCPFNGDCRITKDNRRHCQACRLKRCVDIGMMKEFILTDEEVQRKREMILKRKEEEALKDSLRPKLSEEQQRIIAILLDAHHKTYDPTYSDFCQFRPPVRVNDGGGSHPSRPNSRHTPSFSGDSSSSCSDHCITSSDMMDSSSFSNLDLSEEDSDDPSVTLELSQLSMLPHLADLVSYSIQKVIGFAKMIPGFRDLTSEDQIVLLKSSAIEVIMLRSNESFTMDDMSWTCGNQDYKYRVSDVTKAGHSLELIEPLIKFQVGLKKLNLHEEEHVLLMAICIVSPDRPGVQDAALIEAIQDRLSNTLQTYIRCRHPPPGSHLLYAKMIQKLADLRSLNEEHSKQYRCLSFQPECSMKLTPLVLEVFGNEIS
Thyroid hormone receptor beta (Homo sapiens), sequence (P10828 whole entry, looked up): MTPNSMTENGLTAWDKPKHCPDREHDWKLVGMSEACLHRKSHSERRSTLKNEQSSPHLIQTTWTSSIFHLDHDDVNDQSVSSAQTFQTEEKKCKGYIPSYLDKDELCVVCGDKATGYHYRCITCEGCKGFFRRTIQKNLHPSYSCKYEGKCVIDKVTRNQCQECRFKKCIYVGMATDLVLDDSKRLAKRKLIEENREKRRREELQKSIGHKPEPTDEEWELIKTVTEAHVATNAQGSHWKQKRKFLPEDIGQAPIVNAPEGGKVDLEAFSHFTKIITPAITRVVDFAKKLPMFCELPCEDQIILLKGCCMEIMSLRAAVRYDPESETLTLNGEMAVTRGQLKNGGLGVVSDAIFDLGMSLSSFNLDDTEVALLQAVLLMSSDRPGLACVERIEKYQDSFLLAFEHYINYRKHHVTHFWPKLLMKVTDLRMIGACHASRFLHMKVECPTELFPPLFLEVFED
Nuclear receptor subfamily 1 group I member 2 (Rattus norvegicus), sequence (Q9R1A7 whole entry, looked up): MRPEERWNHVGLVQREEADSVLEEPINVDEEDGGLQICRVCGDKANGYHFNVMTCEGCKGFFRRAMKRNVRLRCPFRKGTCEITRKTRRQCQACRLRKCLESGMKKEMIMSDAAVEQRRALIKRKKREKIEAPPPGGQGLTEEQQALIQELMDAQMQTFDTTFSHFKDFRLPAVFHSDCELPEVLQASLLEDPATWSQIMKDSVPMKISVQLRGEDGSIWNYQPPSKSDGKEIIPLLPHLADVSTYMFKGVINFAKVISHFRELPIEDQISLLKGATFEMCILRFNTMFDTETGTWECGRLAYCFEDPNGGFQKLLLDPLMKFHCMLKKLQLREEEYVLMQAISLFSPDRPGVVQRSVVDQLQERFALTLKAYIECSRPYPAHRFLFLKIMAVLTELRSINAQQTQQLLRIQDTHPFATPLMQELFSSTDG
Furin (Homo sapiens), sequence (P09958 whole entry, looked up): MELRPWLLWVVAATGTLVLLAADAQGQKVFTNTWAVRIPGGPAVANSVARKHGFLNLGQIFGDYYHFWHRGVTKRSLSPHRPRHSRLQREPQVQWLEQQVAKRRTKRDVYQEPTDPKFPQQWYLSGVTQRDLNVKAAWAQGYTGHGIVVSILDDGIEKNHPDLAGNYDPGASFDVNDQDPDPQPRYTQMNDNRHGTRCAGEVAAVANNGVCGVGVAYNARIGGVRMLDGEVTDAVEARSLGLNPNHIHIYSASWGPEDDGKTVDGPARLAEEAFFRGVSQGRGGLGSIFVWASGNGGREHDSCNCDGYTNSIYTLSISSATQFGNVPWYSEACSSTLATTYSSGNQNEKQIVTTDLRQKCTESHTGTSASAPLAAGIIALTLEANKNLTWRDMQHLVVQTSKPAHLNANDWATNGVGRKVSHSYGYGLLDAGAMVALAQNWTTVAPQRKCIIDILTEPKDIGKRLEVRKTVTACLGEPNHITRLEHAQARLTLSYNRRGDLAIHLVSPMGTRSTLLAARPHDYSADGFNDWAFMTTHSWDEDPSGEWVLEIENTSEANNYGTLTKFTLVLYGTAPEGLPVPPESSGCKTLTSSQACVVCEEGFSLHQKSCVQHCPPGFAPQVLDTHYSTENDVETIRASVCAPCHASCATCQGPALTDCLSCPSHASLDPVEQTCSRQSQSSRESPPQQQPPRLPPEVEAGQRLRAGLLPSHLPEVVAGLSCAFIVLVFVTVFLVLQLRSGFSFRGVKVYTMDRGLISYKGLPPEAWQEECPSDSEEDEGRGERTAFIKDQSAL
Peroxisome proliferator-activated receptor alpha (Homo sapiens), sequence (Q07869 whole entry, looked up, the tested form may be a part): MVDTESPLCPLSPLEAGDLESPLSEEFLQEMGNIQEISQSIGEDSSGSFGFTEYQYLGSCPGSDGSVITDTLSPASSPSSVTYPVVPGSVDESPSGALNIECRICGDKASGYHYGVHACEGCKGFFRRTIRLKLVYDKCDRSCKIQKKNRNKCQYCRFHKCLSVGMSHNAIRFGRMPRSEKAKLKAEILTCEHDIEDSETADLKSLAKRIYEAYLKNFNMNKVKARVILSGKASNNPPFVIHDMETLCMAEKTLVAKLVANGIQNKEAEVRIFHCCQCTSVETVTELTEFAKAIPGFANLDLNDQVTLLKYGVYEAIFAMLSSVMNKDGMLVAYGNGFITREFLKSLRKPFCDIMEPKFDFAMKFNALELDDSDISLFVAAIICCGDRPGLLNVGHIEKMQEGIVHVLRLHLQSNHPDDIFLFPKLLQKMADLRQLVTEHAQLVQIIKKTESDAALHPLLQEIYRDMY
Bile acid receptor (Homo sapiens), sequence (Q96RI1 whole entry, looked up): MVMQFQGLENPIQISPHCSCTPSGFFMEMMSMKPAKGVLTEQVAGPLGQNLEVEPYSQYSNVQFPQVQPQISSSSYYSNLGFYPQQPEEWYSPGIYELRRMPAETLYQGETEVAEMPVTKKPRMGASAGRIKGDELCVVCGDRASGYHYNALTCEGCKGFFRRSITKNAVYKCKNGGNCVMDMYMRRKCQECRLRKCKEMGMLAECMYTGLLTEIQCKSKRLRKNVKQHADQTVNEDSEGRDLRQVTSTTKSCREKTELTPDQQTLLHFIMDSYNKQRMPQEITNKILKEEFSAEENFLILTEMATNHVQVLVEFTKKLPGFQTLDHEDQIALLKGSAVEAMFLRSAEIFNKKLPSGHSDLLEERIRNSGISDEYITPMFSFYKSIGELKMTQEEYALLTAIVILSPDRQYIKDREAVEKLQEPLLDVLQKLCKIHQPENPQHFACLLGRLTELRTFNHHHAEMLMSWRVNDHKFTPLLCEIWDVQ
Peroxisome proliferator-activated receptor delta (Homo sapiens), sequence (Q03181 whole entry, looked up): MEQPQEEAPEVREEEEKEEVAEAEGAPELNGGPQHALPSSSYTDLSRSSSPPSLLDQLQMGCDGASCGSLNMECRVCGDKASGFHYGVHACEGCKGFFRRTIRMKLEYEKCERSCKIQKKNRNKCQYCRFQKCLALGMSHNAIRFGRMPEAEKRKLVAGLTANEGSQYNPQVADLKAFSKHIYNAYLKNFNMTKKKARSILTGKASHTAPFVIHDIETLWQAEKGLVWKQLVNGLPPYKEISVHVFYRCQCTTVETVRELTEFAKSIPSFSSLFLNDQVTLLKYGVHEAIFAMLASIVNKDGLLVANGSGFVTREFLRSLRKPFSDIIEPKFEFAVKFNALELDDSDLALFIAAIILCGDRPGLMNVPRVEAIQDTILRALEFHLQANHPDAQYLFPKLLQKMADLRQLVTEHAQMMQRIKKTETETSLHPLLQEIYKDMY

CCN(Cc1cccc(S(=O)(=O)O)c1)c1ccc(C(=C2C=CC(=[N+](CC)Cc3cccc(S(=O)(=O)O)c3)C=C2)c2ccccc2S(=O)(=O)[O-])cc1
-12.5%: max response [11]
inactive: Potency [1] | outcome [2] | outcome [3] | outcome [5] | Potency [6] | outcome [7] | outcome [9] | outcome [10] | max response [12] 8.56% | activity change % (negative = inhibition) [13] -4.53% | Potency [14] | activation [15] 1.38% | activation [16] 1.84% | activation [17] -6.97% | max response [18] -9.68% | outcome [19] | Potency (Furin (Homo sapiens)) | Potency [23] | max response [27] -11% | outcome [28]
-15.8%: max response [4]
-7.12%: max response [8]
active: Potency [20] 35.5 µM | Potency [21] 31.6 µM | Potency [22] 3.55 µM | Potency [24] 3.55 µM | Potency [25] 200 µM | Potency [26] 14.1 µM
